Assay results: PubChem BioAssay

These compounds were tested on Lefty1 (assay: Lefty1 protein binding to printed compounds – biochemical, small-molecule microarray, 635/667 nm fluorescence, primary screen (AID 1139)). Settings: fluorescence 635/667, higher = more signal.

SMILES | composite z-score
O=C1O[C@H](c2ccccc2)[C@H](c2ccccc2)N2[C@H]1[C@@H](C(=O)N1CCN(c3ncccn3)CC1)[C@]1(C(=O)Nc3ccccc31)[C@H]2c1ccc(OCCO)cc1 | 1.12
C=CCNC(=O)[C@@H]1[C@H]2C(=O)O[C@H](c3ccccc3)[C@H](c3ccccc3)N2[C@H](c2ccc(OCCO)cc2)[C@@]12C(=O)Nc1ccccc12 | 1.03
CC(C)C[C@@H]1NC(=O)[C@@H]2C[C@H](C(=O)NCCCCCC[N+](C)(C)C)[C@H](c3ccc(O)cc3)N2C1=O | 1.08
CCCC[C@H]1OB(O)C[C@H]2C1=C(C)C[C@H]1C(=O)N(Cc3ccccc3)C(=O)[C@H]12 | 0.63
COc1ccc(C#Cc2ccc3c(c2)[C@]2(C(=O)N3)[C@H](C(=O)NC[C@H](O)c3ccccc3)[C@H]3C(=O)O[C@H](c4ccccc4)[C@H](c4ccccc4)N3[C@@H]2c2ccc(OCCO)cc2)cc1 | 1.22
COCCOC(=O)N1C(=O)[C@@]2(c3cc(C#CCNC(N)=O)ccc31)[C@H](c1ccc(O)cc1)N1[C@H](c3ccccc3)[C@H](c3ccccc3)OC(=O)[C@H]1[C@@H]2C(=O)Nc1nc2ccccc2s1 | 0.851
COC(=O)[C@@]1(Cc2ccccc2)[C@H]2c3cc(C(=O)N4CCCC4)n(Cc4ccc(C)o4)c3C[C@H]2CN1C(=O)c1ccccc1 | -0.0201
COc1cc2c(cc1OC)CN(C(=O)[C@@H]1[C@H]3C(=O)O[C@H](c4ccccc4)[C@H](c4ccccc4)N3[C@H](c3ccccc3OCCO)[C@@]13C(=O)Nc1ccc(C#CCNC(N)=O)cc13)CC2 | 0.768
COC(=O)[C@@]1(Cc2ccc(OC)cc2)[C@H]2c3cc(C(=O)N(C)C)n(Cc4c(OC)[nH]cc(C)c4=O)c3C[C@H]2CN1C(=O)c1ccccc1 | -0.144
COCCOC(=O)N1C(=O)[C@@]2(c3cc(C#CCCO)ccc31)[C@H](C(=O)NC[C@H](O)c1ccccc1)[C@H]1C(=O)O[C@H](c3ccccc3)[C@H](c3ccccc3)N1[C@@H]2c1ccc(O)cc1 | 0.429
COC(=O)[C@]1(Cc2ccccc2N=[N+]=[N-])N=C(c2ccc(OCCCO)cc2)O[C@@H]1c1ccccc1N=[N+]=[N-] | 0.131
[N-]=[N+]=NCc1ccccc1[C@@H]1OC(c2ccc(OCCCO)cc2)=N[C@]1(Cc1ccccc1N=[N+]=[N-])C(=O)NCc1ccccc1 | 0.621
Cc1ccc(S[C@]2(C(=O)NC3CC3)CC(=O)N(C3CCCCC3)[C@@H]2c2ccc(CO)cc2I)cc1 | 0.87
CC(C)NC(=O)[C@@H]1c2ccccc2C(=O)N(Cc2ccccc2)[C@H]1c1ccc(CO)cc1 | -1.54
[N-]=[N+]=NCc1ccccc1[C@H]1OC(c2ccc(OCCCO)cc2)=N[C@@]1(CCS(=O)(=O)c1ccccc1)C(=O)N1CCOCC1 | -0.0664
COc1cc(C(O)C2C=CC3C(=O)N(c4ccccc4)C(=O)C3N2Nc2ccc(C#N)cc2)cc(OC)c1OC (stereo not given) | -0.0667
O=C1C2C=CC(C(O)c3ccc(B(O)O)cc3)N(Nc3ccccc3)C2C(=O)N1c1ccccc1 (stereo not given) | -0.698
NCCCCCCNC(=O)[C@H]1C[C@H]2C(=O)NCC(=O)N2[C@H]1c1cccc(OCCO)c1 | 1.04
COc1cccc(C(=O)O[C@H]2CC[C@]3(C)C4=C(CCC3C2(C)C)[C@]2(C)CC[C@H]([C@H](C)CCCC(C)C)[C@@]2(C)CC4)c1 (stereo not given in full) | 0.24
CCOC(=O)C[C@H]1[C@H](OC(=O)Cc2ccc3c(c2)OCO3)[C@@H](NC(=O)c2ccc(-c3ccccc3)cc2)c2cc(OCCCO)ccc2N1C(=O)c1ccccc1 | 0.419
O=C1OCCC=C[C@H]2OC34C=CCN(Cc5ccccc5)C(=O)[C@H]3N(CCCCCO)C(=O)[C@@H]4C12 (stereo not given in full) | 0.475
CS(=O)(=O)CCOC(=O)C1=CC(CCCO)=CC(c2cccs2)N(Cc2cc3c(cc2Br)OCO3)C=C1C(=O)OCCS(C)(=O)=O (stereo not given) | 1.22
O=C1O[C@@H](c2ccccc2)[C@@H](c2ccccc2)N2[C@@H](c3ccc(OCCO)cc3)[C@]3(C(=O)Nc4ccc(C#CC5=CCCCC5)cc43)[C@@H](C(=O)O)[C@H]12 | 0.46
C=CC[C@@]1(C(=O)NCC(O)CO)N=C(c2ccc(OCCCO)cc2)O[C@@H]1c1ccccc1N=[N+]=[N-] (stereo not given in full) | 0.003
NC(=O)NCC#Cc1ccc2c(c1)[C@]1(C(=O)N2)[C@H](C(=O)NC[C@H](O)c2ccccc2)[C@H]2C(=O)O[C@H](c3ccccc3)[C@H](c3ccccc3)N2[C@@H]1c1ccc(O)cc1 | 0.595
